The results in this text go back to PubChem BioAssay AID485 (The Scripps Research Institute Molecular Screening Center, 2006).

The whole screen tested about 170,000 compounds, of which about 460 (0.27%) were called active. The sample holds actives, similar compounds and a random draw of the others, so the mix is not that of the screen.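 The calls were made as follows: active = inhibition above the plate cutoff, the mean inhibition of test wells on that plate plus 3 SD (cut at about 28% in these data); inactive = the rest.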

For orientation: inhibition means the change of the read-out against control, counted positive when it falls.

Sequence of Sphingosine 1-phosphate receptor 3 (Homo sapiens) (Q99500 whole entry, looked up): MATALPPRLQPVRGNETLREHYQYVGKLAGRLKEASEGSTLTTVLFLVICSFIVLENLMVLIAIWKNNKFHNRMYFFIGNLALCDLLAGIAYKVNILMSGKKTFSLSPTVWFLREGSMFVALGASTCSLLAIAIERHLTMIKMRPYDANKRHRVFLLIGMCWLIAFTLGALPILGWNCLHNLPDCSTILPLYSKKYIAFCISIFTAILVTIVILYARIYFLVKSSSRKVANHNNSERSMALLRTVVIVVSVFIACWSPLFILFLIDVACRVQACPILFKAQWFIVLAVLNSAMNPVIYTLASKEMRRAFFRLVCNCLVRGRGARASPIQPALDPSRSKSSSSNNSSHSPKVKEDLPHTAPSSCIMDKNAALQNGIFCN

The experiment concerns the target Sphingosine 1-phosphate receptor 3 (Homo sapiens) (UniProt Q99500). Nature of the experiment: inhibition of S1P-stimulated S1P3 activation – cell-based, primary screen (AID 485).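 Also: cells challenged with S1P at its EC80 of 0.8 µM; blue over green emission ratio from cleaved BLA substrate after 4 h stimulation; 0% = S1P-stimulated wells and 100% = unstimulated DMSO-only wells.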 Particulars: CHO S1P3 NFAT-BLA reporter, FRET fluorescence, antagonist mode; at 4.98 µM; stronger effect = higher value.
In the case of `COc1ccccc1Nc1nc(N)nc(CSC(=S)N2CCOCC2)n1`, the inhibition was 3% (inactive).
For the molecule `O=C(CCNc1n[nH]c(=O)[nH]c1=O)N/N=C\c1ccc(Br)cc1`, the inhibition is 7.68% (inactive).
On to `C=CCN(c1ccccc1C(=O)NCC(=O)OCC)S(=O)(=O)c1ccc(C)cc1`, for which the inhibition was 3.85% (inactive).
For `COc1ccccc1C(=O)NNC(=O)c1ccc(NC(=O)c2ccccc2)cc1`, the inhibition is -4.89% (inactive).
With `Nc1ccccc1Sc1cc(Cl)nnc1Cl`, the inhibition was 1.23% (inactive).
With `CCOC(=O)C1=NOC(Cn2cc(C(C)=O)c(=O)[nH]c2=O)C1` (stereo unspecified) the figure was -0.07% (inactive); with `COc1ccc(CS(=O)/C(Cl)=C(/Cl)C(=O)Nc2ccc(OC)nc2)cc1` (stereo unspecified), 56.4% (active).
For `CC(C)c1cc(NCc2ccccn2)n2c(nc3ccccc32)c1C#N`, the inhibition is -17.9% (inactive).
On to `Cc1nn(-c2ccc([N+](=O)[O-])cc2)c(N)c1-c1ccccc1`, for which the inhibition is -7.46% (inactive).
For the molecule `COc1ccc(F)cc1S(=O)(=O)N1CCCCC1`, the inhibition is 17.2% (inactive).
On to `O=C(NCc1nnc(SCC(=O)N2CCCc3ccccc32)o1)c1ccccc1F`, for which the inhibition was -7.71% (inactive).
As for `CCN(CC(=O)Nc1cccc(S(N)(=O)=O)c1)Cc1nc2ccccc2c(=O)[nH]1`, the inhibition is 19.8% (inactive).
Regarding `O=S1(=O)CC/C(=N\Nc2ccc(F)cc2)c2ccsc21`, the inhibition was 3.45% (inactive).
Consider `CN(CC(=O)Nc1cccc(F)c1)CC(=O)Nc1cccc([N+](=O)[O-])c1`, for which the inhibition was -5.5% (inactive).
`CC(C)Oc1ccccc1C(=O)NC(CO)C(=O)O` (stereo unspecified): the inhibition was 28.6% (active).
As to `O=[N+]([O-])c1ccc(F)cc1Oc1nc(-c2cccnc2)nc2ccccc12`, the inhibition was 4.41% (inactive).
Consider `Cc1cccc2c1N(CCOc1ccccc1)C(=O)C2=O`, for which the inhibition is -6.34% (inactive).
The same measure for `CCN(CCn1cccn1)Cc1cn[nH]c1-c1ccc(OC)cc1F`: -12.8% (inactive); for `Cc1nc2cc(NC(=O)NC3CC3)ccc2n1C`: -13.8% (inactive).
With `COc1ccc(NS(=O)(=O)c2ccc(Oc3c(C#N)cccc3C#N)cc2)cc1`, the inhibition is 1.93% (inactive).
Take `COc1ccc(NC(=O)CN2C(=O)CSC2=O)cc1`: the inhibition was 4.71% (inactive).
For the molecule `O=C(c1ccc(F)cc1)n1cc(C(=S)N2CCOCC2)c2ccccc21`, the inhibition was 16.1% (inactive).
On to `O=C(Nc1cccc2c1N(C(=O)c1ccco1)CCC2)c1ccco1`, for which the inhibition is -8.57% (inactive).
As to `Cn1c(C(=O)O)ccc1S(=O)(=O)N(Cc1ccccc1)Cc1ccccc1`, the inhibition was 3.65% (inactive).
For the molecule `COc1ccc(C2=NN(c3nc4ccccc4s3)C(=O)C2)cc1`, the inhibition was -9.89% (inactive).
With `CC1=NNC(=O)C1CC(=O)N/N=C/c1ccncc1` (stereo unspecified), the inhibition was -24.4% (inactive).
Regarding `C=CCC(Nc1ccccc1)c1cccc(OC)c1OC` (stereo unspecified), the inhibition is 3.89% (inactive).
Consider `Nc1cc(C(F)(F)F)ccc1N1CCOCC1`, for which the inhibition was 8.92% (inactive).
As to `COc1ccc(NC(=S)Nc2ccccc2Cl)cn1`, the inhibition is 4.46% (inactive).
Regarding `O=C(Nc1ccc2oc(-c3ccccc3F)nc2c1)c1ccco1`, the inhibition is -11.6% (inactive).
For `CC12CN3CCN(CC(C3)/C1=N\NC(=O)c1ccccc1N)C2`, the inhibition was -5.45% (inactive).
With `O=C(Nc1ccccc1Cl)c1ccc2nsnc2c1` the figure was 0.3% (inactive); with `O=C(Nc1ccccc1Cl)/C(Cl)=C(\Cl)S(=O)c1ccccc1` (stereo unspecified), 40.8% (active).
Take `CC(NCc1ccccc1OC1CCCC1)c1ccccc1` (stereo unspecified): the inhibition was 3.22% (inactive).
The same measure for `N#C/C(=C/c1ccc(-c2ccccc2[N+](=O)[O-])o1)C(=O)NCCN1CCCCC1`: -1.3% (inactive); for `CCOc1cc(N2CCOCC2)c(OCC)cc1NC(=O)c1ccc(C)s1`: 2.86% (inactive).
As for `COc1cc(OC)cc(/C(N)=N/O)c1`, the inhibition is 9.29% (inactive).
For the molecule `CSCCNCc1cn(-c2ccc(F)cc2F)nc1-c1ccccc1C`, the inhibition is -21.2% (inactive).
For the molecule `CCOC(=O)c1oc2c(CN3CCN(CCO)CC3)c(O)c(CC)cc2c(=O)c1-c1nc2ccccc2s1`, the inhibition was -10.5% (inactive).
On to `O=C(NCc1cccnc1)C(=O)Nc1nc(-c2ccccc2)cs1`, for which the inhibition was 10.3% (inactive).
With `Cc1cc(=O)oc2cc(OCC(=O)Nc3nnc(C4CC4)s3)ccc12` the figure was 6.03% (inactive); with `CC(C)C(=O)Nc1ccc2oc(=O)ccc2c1`, -11.4% (inactive).
On to `COc1cc2[nH]c(=O)n(Cc3ccc(C(=O)NC4CCN(Cc5ccccc5)CC4)cc3)c(=O)c2cc1OC`, for which the inhibition is -15.1% (inactive).
`O=[N+]([O-])c1ccc2[nH]c3c(c2c1)CCCC3O` (stereo unspecified): the inhibition was 12.7% (inactive).
As for `CN1C=CC=C/C1=C1\SC(=S)N(Cc2ccccc2)C1=O`, the inhibition was -8.73% (inactive).
Regarding `Nc1c(C(=O)c2cccs2)sc2nsc(SCCN3CCCCC3)c12`, the inhibition is 28.7% (active).
For the molecule `COc1ccc(-n2cc(CN(C)Cc3n[nH]c(=O)[nH]3)c(-c3cccc(F)c3)n2)cc1`, the inhibition was 0.22% (inactive).
With `CCN(CC)c1ccc2c(Nc3ccccc3)c(C=O)c(=O)oc2c1`, the inhibition was 6.07% (inactive).
Turning to `Cc1cc(N/N=C/c2ccccc2F)c2ccccc2n1`, the inhibition is -3.58% (inactive).
Consider `CCc1cc(CNC(=O)CC2C(=O)NCCN2Cc2ccccc2C(F)(F)F)on1` (stereo unspecified), for which the inhibition is -1.82% (inactive).
For `CCOC(=O)c1c(N)sc2c1CCCC2=O`, the inhibition is 8.9% (inactive).
As to `CCOC(=O)c1cn(CC)c2cc(F)c(F)cc2c1=O`, the inhibition is 1.3% (inactive).
In the case of `O=C(CN1CCCCC1)Nc1ccccc1Cl`, the inhibition was -9.78% (inactive).
With `CCOc1cc(NS(=O)(=O)c2ccc(OC)cc2)c(OCC)cc1NC(C)=O`, the inhibition was -10.8% (inactive).
Turning to `COc1ccccc1NC(=O)C1=C(C)NC(=O)NC1c1ccc(C)s1` (stereo unspecified), the inhibition is 1.95% (inactive).
In the case of `CCCc1ccc(C(=O)[C@@H]2[C@@H](C(C)=O)N3c4ccc(F)cc4C=C[C@@H]3[C@@]23C(=O)Nc2ccccc23)cc1`, the inhibition is 3% (inactive).
In the case of `O=S(=O)([N-]c1nc2ccccc2nc1-[n+]1ccc(Cc2ccccc2)cc1)c1ccc(Br)s1`, the inhibition was 0.71% (inactive).
The same measure for `COc1ccc(C)cc1NC(=O)c1ccc(-c2ccc(C(C)=O)cc2)o1`: -2.68% (inactive).
In the case of `CC/C(=N\NC(=S)NC(C)C)c1ccc(OC(F)F)cc1`, the inhibition was 0.35% (inactive).
Turning to `Cc1ccc(-n2ncc3c(N4CCN(c5ccc(F)cc5)CC4)ncnc32)c(C)c1`, the inhibition is 27.2% (inactive).
In the case of `O=C(CCCl)Nc1ccc(S(=O)(=O)NCc2ccco2)cc1`, the inhibition is -8.65% (inactive).
